Results as given in publication PMC8222333, “AsCas12a ultra nuclease facilitates the rapid generation of therapeutic cell medicines”.

Assays:
dAsCas12a WT = dAsCas12a WT (Acidaminococcus sp., UniProt U2UMQ6 1-1307, D908A;E993A;D1235A); experiment: Spec-seq (native PAGE EMSA with sequencing of bound and unbound); 25 mM Tris-HCl pH 7.4, 150 mM KCl, 5 mM MgCl2, 10% glycerol, 1 mM DTT, 40 ng/uL salmon sperm DNA; 400 nM Cas12a, 480 nM crRNA, 50 nM library, 37 C 1 h; native P; high values mean tight binding
dAsCas12a Ultra = dAsCas12a Ultra (Acidaminococcus sp., UniProt U2UMQ6 1-1307, M537R;F870L;D908A;E993A;D1235A); experiment: Spec-seq (native PAGE EMSA with sequencing of bound and unbound); 25 mM Tris-HCl pH 7.4, 150 mM KCl, 5 mM MgCl2, 10% glycerol, 1 mM DTT, 40 ng/uL salmon sperm DNA; 400 nM Cas12a, 480 nM crRNA, 50 nM library, 37 C 1 h; native PAGE at room temperature; high values mean tight binding; details: protein: recombinant
dAsCas12a E174R = dAsCas12a E174R (Acidaminococcus sp., UniProt U2UMQ6 1-1307, E174R;D908A;E993A;D1235A); experiment: as above; details: protein: recombinant;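 further: relative affinity from the bound to unbound sequence frequency ratio in Spec-seq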
dAsCas12a S542R = dAsCas12a S542R (Acidaminococcus sp., UniProt U2UMQ6 1-1307, S542R;D908A;E993A;D1235A); experiment: as above; details: protein: recombinant;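 further: relative affinity from the bound to unbound sequence frequency ratio in Spec-seq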
dAsCas12a K548R = dAsCas12a K548R (Acidaminococcus sp., UniProt U2UMQ6 1-1307, K548R;D908A;E993A;D1235A); experiment: as above; details: protein: recombinant
d-enCas12a = d-enCas12a (Acidaminococcus sp., UniProt U2UMQ6 1-1307, E174R;S542R;K548R;D908A;E993A;D1235A); experiment: as above; details: protein: recombinant
d-enCas12a-Ultra = d-enCas12a-Ultra (Acidaminococcus sp., UniProt U2UMQ6 1-1307, E174R;S542R;K548R;M537R;F870L;D908A;E993A;D1235A); experiment: as above; details: protein: recombinant;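 further: relative affinity from the bound to unbound sequence frequency ratio in Spec-seq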

B1: CTTA (dsDNA)
DNA 1: GCTATCTAGTGCTCAGTACGCACTGCTTAAGGAAACTTCTGGCAGGACCAGGTCATGAGATCGGAAGAGCACACGTCTGAACTCCAGTCA
DNA 2: TGACTGGAGTTCAGACGTGTGCTCTTCCGATCTCATGACCTGGTCCTGCCAGAAGTTTCCTTAAGCAGTGCGTACTGAGCACTAGATAGC
RNA: AAUUUCUACUCUUGUAGAUAGGAAACUUCUGGCAGGACC
- binding signal (dAsCas12a WT): -6.66 lnKA
- binding signal (dAsCas12a Ultra): -4.22 lnKA
- binding signal (dAsCas12a E174R): -2.38 lnKA
- binding signal (dAsCas12a S542R): -4.07 lnKA
- binding signal (dAsCas12a K548R): -5.75 lnKA
- binding signal (d-enCas12a): -0.581 lnKA
- binding signal (d-enCas12a-Ultra): -0.177 lnKA

B2: CTTC (dsDNA)
DNA 1: GCTATCTAGTGCTCAGTACGCACTGCTTCAGGAAACTTCTGGCAGGACCAGGTCATGAGATCGGAAGAGCACACGTCTGAACTCCAGTCA
DNA 2: TGACTGGAGTTCAGACGTGTGCTCTTCCGATCTCATGACCTGGTCCTGCCAGAAGTTTCCTGAAGCAGTGCGTACTGAGCACTAGATAGC
RNA: AAUUUCUACUCUUGUAGAUAGGAAACUUCUGGCAGGACC
- binding signal (dAsCas12a WT): -6.68 lnKA
- binding signal (dAsCas12a Ultra): -4.32 lnKA
- binding signal (dAsCas12a E174R): -3.79 lnKA
- binding signal (dAsCas12a S542R): -4.75 lnKA
- binding signal (dAsCas12a K548R): -5.73 lnKA
- binding signal (d-enCas12a): -0.728 lnKA
- binding signal (d-enCas12a-Ultra): -0.217 lnKA

B3: CTTG (dsDNA)
DNA 1: GCTATCTAGTGCTCAGTACGCACTGCTTGAGGAAACTTCTGGCAGGACCAGGTCATGAGATCGGAAGAGCACACGTCTGAACTCCAGTCA
DNA 2: TGACTGGAGTTCAGACGTGTGCTCTTCCGATCTCATGACCTGGTCCTGCCAGAAGTTTCCTCAAGCAGTGCGTACTGAGCACTAGATAGC
RNA: AAUUUCUACUCUUGUAGAUAGGAAACUUCUGGCAGGACC
- binding signal (dAsCas12a WT): -7.38 lnKA
- binding signal (dAsCas12a Ultra): -5.08 lnKA
- binding signal (dAsCas12a E174R): -4.65 lnKA
- binding signal (dAsCas12a S542R): -5.07 lnKA
- binding signal (dAsCas12a K548R): -6.66 lnKA
- binding signal (d-enCas12a): -1.7 lnKA
- binding signal (d-enCas12a-Ultra): -0.41 lnKA

B4: CTTT (dsDNA)
DNA 1: GCTATCTAGTGCTCAGTACGCACTGCTTTAGGAAACTTCTGGCAGGACCAGGTCATGAGATCGGAAGAGCACACGTCTGAACTCCAGTCA
DNA 2: TGACTGGAGTTCAGACGTGTGCTCTTCCGATCTCATGACCTGGTCCTGCCAGAAGTTTCCTAAAGCAGTGCGTACTGAGCACTAGATAGC
RNA: AAUUUCUACUCUUGUAGAUAGGAAACUUCUGGCAGGACC
- binding signal (dAsCas12a WT): -8.63 lnKA
- binding signal (dAsCas12a Ultra): -7.25 lnKA
- binding signal (dAsCas12a E174R): -6.84 lnKA
- binding signal (dAsCas12a S542R): -7.35 lnKA
- binding signal (dAsCas12a K548R): -8.41 lnKA
- binding signal (d-enCas12a): -2.97 lnKA
- binding signal (d-enCas12a-Ultra): -0.647 lnKA

B5: GTTA (dsDNA)
DNA 1: GCTATCTAGTGCTCAGTACGCACTGGTTAAGGAAACTTCTGGCAGGACCAGGTCATGAGATCGGAAGAGCACACGTCTGAACTCCAGTCA
DNA 2: TGACTGGAGTTCAGACGTGTGCTCTTCCGATCTCATGACCTGGTCCTGCCAGAAGTTTCCTTAACCAGTGCGTACTGAGCACTAGATAGC
RNA: AAUUUCUACUCUUGUAGAUAGGAAACUUCUGGCAGGACC
- binding signal (dAsCas12a WT): -6.86 lnKA
- binding signal (dAsCas12a Ultra): -4.67 lnKA
- binding signal (dAsCas12a E174R): -3 lnKA
- binding signal (dAsCas12a S542R): -4.46 lnKA
- binding signal (dAsCas12a K548R): -6 lnKA
- binding signal (d-enCas12a): -0.547 lnKA
- binding signal (d-enCas12a-Ultra): -0.184 lnKA

B6: GTTC (dsDNA)
DNA 1: GCTATCTAGTGCTCAGTACGCACTGGTTCAGGAAACTTCTGGCAGGACCAGGTCATGAGATCGGAAGAGCACACGTCTGAACTCCAGTCA
DNA 2: TGACTGGAGTTCAGACGTGTGCTCTTCCGATCTCATGACCTGGTCCTGCCAGAAGTTTCCTGAACCAGTGCGTACTGAGCACTAGATAGC
RNA: AAUUUCUACUCUUGUAGAUAGGAAACUUCUGGCAGGACC
- binding signal (dAsCas12a WT): -7.08 lnKA
- binding signal (dAsCas12a Ultra): -4.74 lnKA
- binding signal (dAsCas12a E174R): -4.51 lnKA
- binding signal (dAsCas12a S542R): -4.83 lnKA
- binding signal (dAsCas12a K548R): -5.84 lnKA
- binding signal (d-enCas12a): -0.632 lnKA
- binding signal (d-enCas12a-Ultra): -0.198 lnKA
